# Measurements taken from PubChem BioAssay (EPA / NIEHS).
# The source made the active and inactive calls. How the source made its calls: active means hit-call score of the fitted dose curve at least 0.9, where 1 is the maximum; inactive means score below 0.9.
# Read-out: Cytochrome P450 3A7 (Homo sapiens) (UniProt P24462)
# Assay: LTEA_HepaRG_CYP3A7: Life Technologies and Expression Analysis (LTEA) Assay for CYP3A7 using HepaRG (AID 2283492)
# Details: mRNA level, 48 h; actives raise or lower the signal
# Procedure: LTEA_HepaRG is a cell based, multiplexed-readout assay that uses HepaRG, a human liver cell line, with measurements taken at 48 hours after chemical dosing on a 96-well plate.LTEA_HepaRG_CYP3A7 is one of 102 assay component(s) measured in the LTEA HepaRG cell culture assay. It is a marker of NR mediated metabolism/Undifferentiated hepatocyte.Data from the assay component LTEA_HepaRG_CYP3A7 was analyzed into 1 endpoint. This assay endpoint, LTEA_HepaRG_CYP3A7, was analyzed with bidirectional fitting relative to DMSO as the negative control and baseline of activity. Using a type of inducible reporter, measures of mRNA induction for gain or loss-of-signal activity can be used to understand regulation of transcription factor activity. To generalize the intended target to other relatable targets, this assay endpoint is annotated to the cyp intended target family, where the subfamily is xenobiotic metabolism.
# A total of 1060 chemcials from the ToxCast library were tested in eight-point concentration-response experiments. Cell culture and cytotoxicity assays were conducted at Thermo Fisher Scientific's Custom Services facility (Madison, WI). A single lot of human HepaRG cells (Thermo Fisher Scientific, Frederick, MD) was used for the cell culture experiments. 96-well format collagen type I coated plates of human HepaRG cells were prepared using established methods. Briefly, cryopreserved HepaRG cells were thawed, plated at a density of approximately 100,000 cells/well in HepaRG Thaw, Plate, and General Purpose media (HPRG770, Thermo Fisher Scientific), and incubated for 48 hours. 0.5% DMSO was selected as vehicle control to balance the requisite need of DMSO in HepaRG cultures to maintain differentiation (for example, baseline metabolism, proportions of hepatocytes vs. cholangiocytes), while enabling further hepatic receptor pathway activation (for example, PXR and CAR) in response to chemical exposure. 48 hours after plating, the culture medium was replaced with HepaRG Serum-Free Incudtion Media. Cells were exposed to each test chemical in duplicate and maintained in CO2 incubators for another 48 hours. Chemical plates were thawed to room temperature and 200x concentrations of treatment groups were prepared. 8-point conentration-reponse curves were made with the highest exposure at 100 uM, followed by half-log dilutions, all in 0.5% DMSO. Each test plate contained variouse controls, induction positive controls (1mM phenobarbital), cytotoxicity positive controls ([…] aflatoxin B1), vehicle controls (0.5% DMSO), and total lysis controls (0.5% DMSO). Cell morphology images were taken using an Essen IncuCyte FLR automated microscope, with six 96-well plates imaged in about 24 minutes. Images were captured and exported and JPEG files. Spent culture media was transfered to black-well plates for the LDH assay, and remaining media was sorted at -80 C for later use. Cells were treated with RLT buffer and frozen until shipped for gene expression analysis. Total RNA was isolated from the cell suspension in 75 uL of Buffer RLT (Qiagen, Germantown, MD 20874) by Quintiles/Expression Analysis (Durham, NC) using a custom isolation procedure. Total RNA from each plate well was transferred to a preamplification plate. Fluidigm's 96.96 Dynamic ArrayTM (Fluidigm, Amsterdam, the Netherlands) technology was used for gene expression analyses by quantitative reverse transcription polymerase chain reaction (qRT-PCR, performed by Quintiles/Expression Analysis, Durham, NC)89. Standard TaqManTM Assays (Applied Biosystems/ThermoFisher Scientific, Foster City, CA) were used to assess the expression of 93 genes selected based on their selectivity and sensitivity to important hepatic receptors known to be modulated by environmental chemicals; importance in human hepatocyte functionality; and hepatotoxicity. […]
# Sequence of Cytochrome P450 3A7 (Homo sapiens) (P24462 whole entry, looked up): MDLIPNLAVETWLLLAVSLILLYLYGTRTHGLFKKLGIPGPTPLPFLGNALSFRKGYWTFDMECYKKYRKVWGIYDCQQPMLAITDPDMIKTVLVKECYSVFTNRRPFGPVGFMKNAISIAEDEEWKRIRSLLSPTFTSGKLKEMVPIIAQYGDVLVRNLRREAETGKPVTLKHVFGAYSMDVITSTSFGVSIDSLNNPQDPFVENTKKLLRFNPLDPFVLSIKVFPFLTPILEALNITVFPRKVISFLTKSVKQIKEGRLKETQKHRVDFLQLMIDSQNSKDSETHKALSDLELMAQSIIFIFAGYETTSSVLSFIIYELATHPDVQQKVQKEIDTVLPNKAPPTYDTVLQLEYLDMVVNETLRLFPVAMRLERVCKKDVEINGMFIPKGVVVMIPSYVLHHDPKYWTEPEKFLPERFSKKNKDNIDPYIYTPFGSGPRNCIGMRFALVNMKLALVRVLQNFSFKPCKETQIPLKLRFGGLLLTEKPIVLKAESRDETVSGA
SMILES,outcome,AC50
Cc1ccc(C)c(C)c1,inactive,
CC1(C)CC(N=C=O)CC(C)(CN=C=O)C1 (stereo not given),inactive,
Nc1ccc(S(=O)(=O)c2ccc(N)cc2)cc1,inactive,
CN1CCCC1=O,inactive,
Cc1ccc(N(C)C)cc1,inactive,
COc1cc(C=O)ccc1O,inactive,
Cc1nc(C)nc(N2C[C@@H](C)N(c3ccnc([C@@H](C)O)n3)[C@@H](C)C2)n1,,13.8 µM (active)
CCCCCCCCCCCCCO,inactive,
CCNc1cccc(C)c1,inactive,
COCCOCCOC,inactive,
NC(=O)Cn1c(=O)cc(CCN2CCN(c3nccc4sccc34)CC2)c2ccc(F)cc21,inactive,
COC(=O)c1ccc(O)cc1,inactive,
CN[C@H]1CC[C@@H](c2ccc(Cl)c(Cl)c2)c2ccc(S(N)(=O)=O)cc21,inactive,
CCCc1cc(=O)[nH]c(=S)[nH]1,inactive,
CCCCCCCCCCCCCCCCCC(=O)O,inactive,
O=c1[nH]cc(F)c(=O)[nH]1,inactive,
CNC(=O)[C@H]1O[C@@H](n2cnc3c(NCc4cc(Cl)ccc4OCc4cc(C)no4)ncnc32)[C@H](O)[C@@H]1N,inactive,
CCCCCCCC=O,inactive,
CC1(C)NC(=O)NC1=O,inactive,
CC(=O)Oc1ccccc1C(=O)O,inactive,

SMILES,outcome,AC50
O=C(O)CCCCC(=O)O,inactive,
O=[N+]([O-])C(CO)(CO)CO,inactive,
CCCCCCOCCO,inactive,
C[Si]1(C)O[Si](C)(C)O[Si](C)(C)O[Si](C)(C)O1,inactive,
CC(=O)OC/C=C(\C)CCC=C(C)C,inactive,
Cc1cccc(C)c1O,inactive,
CC(=O)C(C)=CC1C(C)=CCCC1(C)C (stereo not given),inactive,
CCc1c(C(=O)NN2CCCCC2)nn(-c2ccc(Cl)cc2Cl)c1-c1ccc(Br)cc1,,23.1 µM (active)
CCCCN(CCCC)CCCC,inactive,
Cc1ccccc1Cl,inactive,
COCCOC[C@H](CC1(C(=O)NC2CCC(C(=O)O)CC2)CCCC1)C(=O)Oc1ccc2c(c1)CCC2 (stereo not given in full),inactive,
Clc1cc(Cl)c(Cl)cc1Cl,inactive,
CCCCCC(=O)O,inactive,
Oc1ccc2ccccc2c1N=Nc1ccccc1,,2.19 µM (active)
Cc1ccc(Cl)cc1,inactive,
CCCCCCCCCCCCCCCC,inactive,
NCCO,inactive,
Cc1cccc([N+](=O)[O-])c1C,inactive,
Cc1cc(NC(=O)C(=O)O)cc(C)c1Oc1ccc(O)c2c1CCC2,,0.0522 µM (active)
Cc1ccc(C(C)C)c(O)c1,inactive,
